Assay results published in PubChem BioAssay (Tox21).
“And” between values parts separate entries of the source, which are not always exact repeats. Identical values can stand only once. Inconclusive results are not listed. Where a structure was tested more than once in an assay, its records may differ in their call. The source made the active and inactive calls. Unless noted, the call rests on the fitted dose curve.

Assays:
[1] = target: Thyrotropin receptor (Homo sapiens) (UniProt P16473); experiment: qHTS assay to identify small molecule agonists of the thyroid stimulating hormone receptor (TSHR) signaling pathway (AID 1224843); further: nearly all actives have a fitted effect of over 45% in size
How it was run: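 Using 15 concentrations per compound in triplicate, cAMP production was monitored in TSHR-HEK293 cells after 30 min compound incubation at RT; HTRF reagents followed, with fluorescence intensity recorded after 1 h.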

[2] = qHTS assay to identify small molecule agonists of the hypoxia (HIF-1) signaling pathway - cell viability counter screen (AID 1224844); further: nearly all actives have a fitted effect of over 50% in size
How it was run: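 HRE-bla ME-180; 0.5% dFBS; cpd 17 h, 37C, 5% CO2; CellTiter-Glo lum., 30 min RT, post-FRET read, same wells.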

[3] = qHTS assay to identify small molecule agonists of H2AX (AID 1224845; active means well fitted activation curve with a large enough effect in the signal ratio in the repeat runs, not every such curve was filed as active; the % refers to the signal ratio)
How it was run: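 Wild-type CHO-K1 cells plated overnight, then exposed 3 hr at 37C to compounds at 15 concentrations (0.76% DMSO). Lysed, then HTRF anti-pH2AX(S139)-cryptate/anti-H2AX-d2 detection after 24 hr at room temperature; emissions 665 and 620 nm.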

[4] = qHTS assay to identify small molecule agonists of the hypoxia (HIF-1) signaling pathway (AID 1224846; active means well fitted activation curve with a large enough effect in the signal ratio in the repeat runs, not every such curve was filed as active; the % refers to the signal ratio)
How it was run: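 Reporter induction in HRE-bla ME-180 cells is taken as agonism: cells sit 5 hrs after plating, receive compounds or DMSO only, incubate 17 hrs at 37C under 5% CO2, and are loaded with CCF4-AM for beta-lactamase FRET measurement.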

[5] = qHTS assay to identify small molecule agonists of H2AX - cell viability counter screen (AID 1224847); further: top concentration of the series differs between compounds; nearly all actives have a fitted effect of over 30% in size
How it was run: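 For this counter screen, overnight-attached CHO-K1 cells received test compounds (15 concentrations, 0.76% DMSO final); 3 hr later at 37C, CellTiter-Glo reagent was added and luminescence recorded after 30 min at room temperature.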

[6] = qHTS assay to identify small molecule agonists of the estrogen related receptor (ERR) signaling pathway from Tox21 library (AID 1224849); conditions: ERR reporter cell line, ONE-Glo luciferase, 18 h; at 92.4 µM (top of the series) unless noted; further: nearly all actives have a fitted effect of over 15% in size
How it was run: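 Tox21 compounds tested for ERR agonism in an NTP reporter cell line: 18 h treatment at 37 C, then ONE-Glo luminescence.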

[7] = qHTS RealTime-Glo MT Cell Viability Assay in HepG2 cells - 24 hour (AID 1224867; active means well fitted curve in the direction sought with a large enough effect in the repeat runs; an effect the other way counts as inactive or inconclusive; further: nearly all actives have a fitted effect of over 50% in size)
How it was run: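 Tox21 10K library screened in qHTS format on HepG2 cells carrying RealTime-Glo reagents. Compounds were added after a 5 h preincubation, and the luminescent signal from continuous culture was measured repeatedly during 40 h treatment.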

[8] = qHTS RealTime-Glo MT Cell Viability Assay in HEK293 cells - 32 hour (AID 1224868; active means well fitted curve in the direction sought with a large enough effect in the repeat runs; an effect the other way counts as inactive or inconclusive; further: nearly all actives have a fitted effect of over 50% in size; further: potency means the concentration at half of the fitted maximal effect; on activity change, negative = cytotoxic: top concentration of the series differs between compounds)
How it was run: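 Luminescence generated by NanoLuc from substrate produced by living HEK293 cells served as the viability signal. Each value reflects the reading at its stated time point during continuous 40 h compound exposure at 37 C.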

[9] = A CellTox Green Cytotoxicity Assay to monitor cytotoxicity in HEK293 cells - 0 hour (AID 1224869; active means well fitted curve in the direction sought with a large enough effect in the repeat runs; an effect the other way counts as inactive or inconclusive; further: nearly all actives have a fitted effect of over 50% in size; further: potency means the concentration at half of the fitted maximal effect)
How it was run: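 Tox21 screen in HEK293: membrane-impermeant cyanine dye fluoresces on binding dead-cell DNA; compound pinned 5 h post-seeding, plates held at 37 C, signal read repeatedly through 40 h.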

[10] = qHTS assay to identify small molecule antagonists of the estrogen related receptor (ERR) signaling pathway from Tox21 library (AID 1224848; active means well fitted curve in the direction sought with a large enough effect in the repeat runs; an effect the other way counts as inactive or inconclusive; further: nearly all actives have a fitted effect of over 50% in size)
How it was run: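 Tox21 10K compounds in DMSO tested for ERR pathway antagonism in NTP's ERR cell line; 18 h, 37 C exposure; ONE-Glo luminescence.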
On the % scale 0 is the no-effect control and ±100 the full control effect.

Sequence of Thyrotropin receptor (Homo sapiens) (P16473 whole entry, looked up): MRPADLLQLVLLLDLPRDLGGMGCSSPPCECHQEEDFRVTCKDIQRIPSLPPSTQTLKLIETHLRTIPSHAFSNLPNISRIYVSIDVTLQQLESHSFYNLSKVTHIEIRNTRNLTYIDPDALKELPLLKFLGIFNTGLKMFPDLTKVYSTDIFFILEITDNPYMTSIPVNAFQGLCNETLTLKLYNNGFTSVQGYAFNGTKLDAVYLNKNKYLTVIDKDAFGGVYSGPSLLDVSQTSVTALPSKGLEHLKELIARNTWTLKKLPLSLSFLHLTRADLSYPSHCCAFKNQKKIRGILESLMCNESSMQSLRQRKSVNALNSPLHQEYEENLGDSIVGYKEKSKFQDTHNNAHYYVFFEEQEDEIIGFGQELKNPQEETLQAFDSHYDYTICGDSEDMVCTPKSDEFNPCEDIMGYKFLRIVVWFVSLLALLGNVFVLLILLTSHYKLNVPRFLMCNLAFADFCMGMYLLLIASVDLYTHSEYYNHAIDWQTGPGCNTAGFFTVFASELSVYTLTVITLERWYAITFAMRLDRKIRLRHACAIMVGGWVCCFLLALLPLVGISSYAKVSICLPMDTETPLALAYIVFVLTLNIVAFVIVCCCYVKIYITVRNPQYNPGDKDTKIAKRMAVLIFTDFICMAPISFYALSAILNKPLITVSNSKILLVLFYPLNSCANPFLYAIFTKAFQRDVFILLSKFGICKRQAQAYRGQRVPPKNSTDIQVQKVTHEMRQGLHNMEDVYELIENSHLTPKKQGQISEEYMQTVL

CCCCC(CC)COC(=O)c1ccccc1O (stereo not given)
inactive: Potency [1] | Potency [2] | outcome [3] | outcome [4] | Potency [5] | activity change, positive = activation [6] 5.6% [at 42.5 µM] | Potency [7] | Potency [8]

CCCCNC(=O)NCCCC
inactive: Potency [1] | Potency [2] | outcome [3] | outcome [4] | Potency [5] | activity change, positive = activation [6] 12.5% | Potency [7]

C[C@H](NC(CCc1ccccc1)C(=O)O)C(=O)N1CCC[C@H]1C(=O)O (stereo not given in full)
inactive: Potency [1] | Potency [2] | outcome [3] | outcome [4] | Potency [5] | activity change, positive = activation [6] -0.914% [at 42.5 µM] | Potency [7] | Potency [8] | Potency [9]

O=C(c1ccccc1)C1CCCCC1
inactive: Potency [1] | Potency [2] | outcome [3] | outcome [4] | Potency [5] | Potency [10] | activity change, positive = activation [6] 3.6% | Potency [9]

CN(C)CCCNCCCN(C)C
inactive: Potency [1] | Potency [2] | outcome [3] | outcome [4] | Potency [5] | activity change, positive = activation [6] -4.23% | Potency [7] | Potency [9]

Cc1[nH]c(=O)c(C#N)cc1-c1ccc2nccn2c1
inactive: Potency [1] | Potency [2] | outcome [3] | outcome [4] | Potency [5] | Potency [7] | Potency [8] | Potency [9]

CCn1ccnc1CC1COc2ccccc2O1 (stereo not given)
inactive: Potency [1] | Potency [2] | outcome [3] | Potency [5] | Potency [10] | activity change, positive = activation [6] 8.29% [at 42.5 µM] | Potency [7] | Potency [8] | Potency [9]

COC(C)(C)CCCC(C)CC=O (stereo not given)
inactive: Potency [1] | Potency [2] | outcome [3] | outcome [4] | Potency [10] | activity change, positive = activation [6] 8.65% | Potency [7] | Potency [8] | Potency [9]

C=C1CC[C@H]2C[C@@H]1C2(C)C
inactive: Potency [1] | Potency [2] | outcome [3] | outcome [4] | Potency [5] | Potency [7] | Potency [8] | Potency [9]

Cc1ccc(=O)n(-c2ccccc2)c1
inactive: Potency [1] | Potency [2] | outcome [3] | Potency [5] | Potency [10] | activity change, positive = activation [6] -0.153% [at 42.5 µM] | Potency [7] | Potency [8] | Potency [9]

O=C(O)CN(CCOCCOCCN(CC(=O)O)CC(=O)O)CC(=O)O
inactive: activation [1] -8.79% [at 0.349 µM] | activity change, negative = cytotoxicity [2] -1.26% [at 0.29 µM] | activation (H2AX phosphorylation) [3] -0.327% [at 0.582 µM] | activity change, negative = cytotoxicity [5] 3.97% [at 0.582 µM] | activity, negative = inhibition [10] 2.61% [at 0.349 µM] | activity change, positive = activation [6] 1.46% [at 0.349 µM] | activity change, negative = cytotoxicity [7] -0.276% [at 0.29 µM] | activity change, negative = cytotoxic [8] 6.99% [at 0.29 µM] | cytotoxicity [9] 0.267% [at 0.29 µM]

N[C@@H](C(=O)N[C@@H]1C(=O)N2C(C(=O)O)=C(Cl)CS[C@H]12)c1ccccc1
inactive: activation [1] -0.277% [at 8.39 µM] | activity change, negative = cytotoxicity [2] 1.81% [at 6.97 µM] | activation (H2AX phosphorylation) [3] 0.237% [at 14 µM] | activity change, negative = cytotoxicity [5] -0.534% [at 14 µM] | activity, negative = inhibition [10] 7.8% [at 8.39 µM] | activity change, positive = activation [6] 4.35% [at 8.39 µM] | activity change, negative = cytotoxicity [7] 0.732% [at 6.97 µM] | activity change, negative = cytotoxic [8] 8.14% [at 6.97 µM] | cytotoxicity [9] 2.09% [at 6.97 µM]

COc1c(N2C[C@@H]3CCCN[C@@H]3C2)c(F)cc2c(=O)c(C(=O)O)cn(C3CC3)c12
inactive: Potency [1] | Potency [2] | outcome [3] | outcome [4] | Potency [5] | Potency [9]

O=C(CCCN1CCC(O)(c2cccc(C(F)(F)F)c2)CC1)c1ccc(F)cc1
inactive: Potency [1] | Potency [2] | outcome [3] | Potency [5] | Potency [10] | activity change, positive = activation [6] -10.2% [at 42.5 µM] | Potency [9]
active: Potency [8] 19 µM

CC(C)CCCC(C)N (stereo not given)
inactive: Potency [1] | Potency [2] | outcome [3] | outcome [4] | Potency [5] | Potency [7] | Potency [8] | Potency [9]

CCCCC/C=C\CCC=O
inactive: Potency [1] | Potency [2] | outcome [3] | outcome [4] | Potency [5] | Potency [7]

O=c1n(CCO)c(=O)n(CCO)c(=O)n1CCO
inactive and 43.6 µM (active): Potency [9]
inactive: Potency [1] | Potency [2] | outcome [3] | outcome [4] | Potency [5] | Potency [7] | Potency [8]

NS(=O)(=O)c1cc(C(=O)O)cc(N2CCCC2)c1Oc1ccccc1
inactive: Potency [1] | Potency [2] | outcome [3] | Potency [5] | Potency [10] | activity change, positive = activation [6] 0.186% [at 42.5 µM] | Potency [7] | Potency [8] | Potency [9]

NC(=O)c1cn(Cc2c(F)cccc2F)nn1
inactive: Potency [1] | Potency [2] | outcome [3] | outcome [4] | Potency [5] | Potency [7] | Potency [8] | Potency [9]

CC(=O)OCC(=O)[C@@]1(O)CCC2C3CCC4=CC(=O)CC[C@]4(C)C3[C@@H](O)C[C@@]21C (stereo not given in full)
inactive: Potency [1] | Potency [2] | outcome [3] | outcome [4] | Potency [5] | activity change, positive = activation [6] -12.1% [at 42.5 µM] | Potency [8] | Potency [9]

O=C1CCCCCCCCCCCN1
inactive: Potency [1] | Potency [2] | outcome [3] | outcome [4] | Potency [5] | Potency [7] | Potency [8] | Potency [9]
